Experimental data: PubChem BioAssay (NCATS)
Results filed as inconclusive are left out. Active and inactive are the calls of the source. Unless noted, calls come from the whole dose curve; as a rule, active = well fitted curve in the direction sought with a large enough effect; inconclusive = small, poorly fitted or top-dose-only effect, or another doubt; inactive = no such curve, though single readings can be large; an effect the other way counts as inactive or inconclusive.

Legend:
[1] = system: ATS189; test: qHTS profiling for inhibitors of Plasmodium falciparum proliferation (AID 504749); note: nearly all actives have a fitted effect of over 60% in size; note: potency is the fitted concentration of half-maximal effect; details: P. falciparum in erythrocytes, SYBR Green DNA, 72 h; series mostly up to 12.8 µM
Method in brief: (§1)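 Readout was DNA-dye fluorescence from lysed cultures, ex 485/em 535 nm. Parasitized red cells had grown 72 h with compound; data scaled between 0.29 uM artemisinin and DMSO wells and corrected using vehicle-only plates.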

[2] = system: CP185; test: as above; details: P. falciparum in erythrocytes, SYBR Green DNA, 72 h; series mostly up to 12.8 µM
Method in brief: as §1

[3] = system: CP191; test: as above; details: P. falciparum in erythrocytes, SYBR Green DNA, 72 h; series mostly up to 12.8 µM
Method in brief: as §1

[4] = system: CP201; test: as above; details: P. falciparum in erythrocytes, SYBR Green DNA, 72 h; series mostly up to 12.8 µM
Method in brief: as §1

[5] = system: CP247; test: as above; details: P. falciparum in erythrocytes, SYBR Green DNA, 72 h; series mostly up to 12.8 µM
Method in brief: as §1

[6] = system: CP256; test: as above; details: P. falciparum in erythrocytes, SYBR Green DNA, 72 h; series mostly up to 12.8 µM
Method in brief: as §1

[7] = system: CP305; test: as above; details: P. falciparum in erythrocytes, SYBR Green DNA, 72 h; series mostly up to 12.8 µM
Method in brief: as §1

[8] = system: CP325; test: as above; details: P. falciparum in erythrocytes, SYBR Green DNA, 72 h; series mostly up to 12.8 µM
Method in brief: as §1

[9] = system: CP329; test: as above; details: P. falciparum in erythrocytes, SYBR Green DNA, 72 h; series mostly up to 12.8 µM
Method in brief: as §1

[10] = system: CP335; test: as above; details: P. falciparum in erythrocytes, SYBR Green DNA, 72 h; series mostly up to 12.8 µM
Method in brief: as §1

[11] = system: Dd2; test: as above; details: P. falciparum in erythrocytes, SYBR Green DNA, 72 h; series mostly up to 12.8 µM
Method in brief: as §1

[12] = system: JCK; test: as above; details: P. falciparum in erythrocytes, SYBR Green DNA, 72 h; series mostly up to 12.8 µM
Method in brief: as §1

[13] = system: N140; test: as above; details: P. falciparum in erythrocytes, SYBR Green DNA, 72 h; series mostly up to 12.8 µM
Method in brief: as §1

[14] = system: PC15; test: as above; details: P. falciparum in erythrocytes, SYBR Green DNA, 72 h; series mostly up to 12.8 µM
Method in brief: as §1

[15] = system: PC26; test: as above; details: P. falciparum in erythrocytes, SYBR Green DNA, 72 h; series mostly up to 12.8 µM
Method in brief: as §1

[16] = system: PC49; test: as above; details: P. falciparum in erythrocytes, SYBR Green DNA, 72 h; series mostly up to 12.8 µM
Method in brief: as §1

[17] = system: SC27B; test: as above; details: P. falciparum in erythrocytes, SYBR Green DNA, 72 h; series mostly up to 12.8 µM
Method in brief: as §1

[18] = system: TAB113; test: as above; details: P. falciparum in erythrocytes, SYBR Green DNA, 72 h; series mostly up to 12.8 µM
Method in brief: as §1

[19] = target: Guanine nucleotide-binding protein G(i) subunit alpha-1 (Homo sapiens) (UniProt P63096); test: qHTS Assay for Inhibitors of RGS12 GoLoco Motif Activity (Green Fluorophore) (AID 879); note: potency is the fitted concentration of half-maximal effect
Guanine nucleotide-binding protein G(i) subunit alpha-1 (Homo sapiens), sequence (P63096 whole entry, looked up): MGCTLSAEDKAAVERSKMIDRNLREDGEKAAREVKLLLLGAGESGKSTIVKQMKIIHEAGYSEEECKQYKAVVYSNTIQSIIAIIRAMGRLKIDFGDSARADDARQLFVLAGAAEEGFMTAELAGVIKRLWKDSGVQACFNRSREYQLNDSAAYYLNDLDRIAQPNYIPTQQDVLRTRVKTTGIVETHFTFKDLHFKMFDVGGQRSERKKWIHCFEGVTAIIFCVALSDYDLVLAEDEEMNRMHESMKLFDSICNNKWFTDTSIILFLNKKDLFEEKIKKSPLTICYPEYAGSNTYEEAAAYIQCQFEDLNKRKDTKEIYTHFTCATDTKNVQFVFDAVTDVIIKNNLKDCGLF
Method in brief: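 Fluorescence polarization assay: 50 nM Gαi1 with 10 nM FITC-labeled RGS12 GoLoco peptide in 10 mM Tris pH 7.5, 150 mM NaCl, 0.1 mM GDP, 0.05% NP40, 10 min at room temperature with compound.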

[20] = target: Pyruvate kinase PKM (Homo sapiens) (UniProt P14618); test: qHTS Assay for Activators of Human Muscle Pyruvate Kinase (AID 954; active = well fitted curve in the direction sought with a large enough effect, not every such curve was filed as active)
Pyruvate kinase PKM (Homo sapiens), sequence (P14618 whole entry, looked up): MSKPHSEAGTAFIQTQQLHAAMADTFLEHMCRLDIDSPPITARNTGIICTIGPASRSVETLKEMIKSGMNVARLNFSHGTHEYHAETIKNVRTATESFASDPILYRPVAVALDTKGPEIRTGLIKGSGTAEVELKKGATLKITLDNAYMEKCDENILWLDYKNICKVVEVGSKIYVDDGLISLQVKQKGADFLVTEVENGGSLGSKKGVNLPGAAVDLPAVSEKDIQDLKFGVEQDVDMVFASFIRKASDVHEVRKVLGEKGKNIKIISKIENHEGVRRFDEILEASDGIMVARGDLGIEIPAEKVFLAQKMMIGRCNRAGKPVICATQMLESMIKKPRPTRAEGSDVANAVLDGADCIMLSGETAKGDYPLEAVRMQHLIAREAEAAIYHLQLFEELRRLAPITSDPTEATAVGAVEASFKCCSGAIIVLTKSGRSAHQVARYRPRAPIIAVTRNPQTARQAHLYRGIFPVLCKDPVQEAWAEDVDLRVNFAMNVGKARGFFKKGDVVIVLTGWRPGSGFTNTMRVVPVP
Method in brief: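 Human PKM2 activity is measured as ATP generation, detected by luciferase-coupled luminescence. The enzyme (0.1 nM) acts on 0.5 mM PEP and 0.1 mM ADP for 1 h at ambient temperature; data are normalized to uninhibited and full-inhibition wells.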

Measured: Potency

COc1c(O)cc2c(c1O)[C@@H]1O[C@@H](CO)[C@@H](O)[C@@H](O)[C@@H]1OC2=O
not listed: [19] | [20]
inactive: all other assays above

CC[C@H](NC(C)C)[C@H](O)c1ccc(O)c(O)c1
not listed: [5] | [14]
inactive: all other assays above

OCCN1CCN(CC/C=C2\c3ccccc3Sc3ccc(C(F)(F)F)cc32)CC1
inactive: [19] | [20]

CN(C)CCO[C@](C)(c1ccccc1)c1ccccn1
inactive: [19] | [20]

CCC[C@H]1C(=O)N2C(N(C)C)=Nc3ccc(C)cc3N2C1=O
not listed: [19] | [20]
inactive: all other assays above

O=c1[nH]c(=O)n([C@@H]2C[C@H](O)[C@H](CO)O2)cc1I
not listed: [19] | [20]
inactive: all other assays above

NC(N)=NC[C@@H]1COC2(CCCCC2)O1
not listed: [19] | [20]
inactive: all other assays above

COc1ccccc1OC[C@H](O)COC(N)=O
not listed: [19] | [20]
inactive: all other assays above

CN(C)[C@@H]1C(=O)C(C(N)=O)=C(O)[C@]2(O)C(=O)C3=C(O)c4c(O)ccc(Cl)c4[C@H](O)[C@H]3C[C@@H]12
active: [11] 3.16 µM
not listed: [10]
inactive: all other assays above

C[C@@H](CN(C)C)CN1c2ccccc2CCc2ccccc21
not listed: [3] | [11] | [13] | [15]
inactive: all other assays above

C[n+]1ccccc1/C=N\O
not listed: [19] | [20]
inactive: all other assays above

CC(=O)Nc1c(I)c(C(=O)N[C@H]2[C@@H](O)[C@H](O)[C@H](CO)O[C@@H]2O)c(I)c(N(C)C(C)=O)c1I
not listed: [19] | [20]
inactive: all other assays above

CN(C)CC[C@H](c1ccc(Br)cc1)c1ccccn1
inactive: [19] | [20]

CN(C)CC[C@@H](c1ccccc1)c1ccccn1
inactive: [19] | [20]

CC1=C(C(=O)O)N2C(=O)[C@@H](NC(=O)[C@@H](N)c3ccccc3)[C@@H]2SC1
inactive: [19] | [20]

CC(C)NC[C@H](O)c1cc(O)cc(O)c1
inactive: all assays above

CCN(CC)CCC[C@H](C)Nc1c2ccc(Cl)cc2nc2ccc(OC)cc12
inactive: [20]
active: [19] 25.1 µM | [1] 891 nM | [2] 708 nM | [3] 0.398 µM | [4] 1.2 µM | [5] 1.12 µM | [6] 0.631 µM | [7] 379 nM | [8] 0.426 µM | [9] 1.2 µM | [10] 0.536 µM | [11] 0.447 µM | [12] 3.16 µM | [13] 0.891 µM | [14] 447 nM | [15] 675 nM | [16] 1.58 µM | [17] 1.26 µM | [18] 891 nM

CN1Cc2c(N)cccc2[C@H](c2ccccc2)C1
inactive: [20]

C[C@H](NCCc1ccc(O)cc1)[C@@H](O)c1ccc(O)cc1
inactive: all assays above

CC(=O)O[C@]1(C(C)=O)CC[C@@H]2[C@@H]3C=C(Cl)C4=CC(=O)[C@H]5C[C@@H]5[C@]4(C)[C@H]3CC[C@]21C
inactive: [19] | [20]

CCN(CC)CCC[C@H](C)Nc1ccnc2cc(Cl)ccc12
active: [2] 4470 nM | [3] 8.91 µM | [4] 12 µM | [6] 8.91 µM | [7] 2690 nM | [8] 7.57 µM | [9] 15.1 µM | [10] 12 µM | [11] 10 µM | [12] 10 µM | [13] 11.2 µM | [14] 2510 nM | [15] 4780 nM
inactive: [19] | [20]

Cc1ccccc1[C@@H](OCCN(C)C)c1ccccc1
inactive: [19] | [20]

CC1(C)S[C@@H]2[C@H](NC(=O)[C@H](C(=O)O)c3ccsc3)C(=O)N2[C@H]1C(=O)O
not listed: [19] | [20]
inactive: all other assays above

CO/N=C(/C(=O)NC1C(=O)N2C(C(=O)O)=C(CSc3nc(=O)c(O)nn3C)CSC12)c1csc(N)n1 (stereo not drawn)
not listed: [19] | [20]
inactive: all other assays above

O=C(O)/C=C\c1ccc(Cn2ccnc2)cc1
not listed: [19] | [20]
inactive: all other assays above

CN[C@@H]1[C@H](O[C@@H]2O[C@H](CO)[C@@H](N)[C@H](O)[C@@H]2O)O[C@H]2C[C@@H](N)[C@@H](O[C@H]3[C@@H](O)[C@H](O)[C@H](N)C[C@@H]3N)O[C@H]2[C@H]1O
not listed: [19] | [20]
inactive: all other assays above

CCN1CCC[C@@H]1CNC(=O)c1cc(S(N)(=O)=O)ccc1OC
inactive: [19] | [20]

CN(C)[C@H]1C(=O)C(C(=O)NCN2CCCC2)=C(O)[C@]2(O)C(=O)C3=C(O)c4c(O)cccc4[C@@](C)(O)[C@H]3C[C@@H]12
not listed: [19] | [20]
inactive: all other assays above

N[C@@H](CO)C(=O)NNCc1ccc(O)c(O)c1O
not listed: [19]
inactive: all other assays above

O=C(O)[C@H]1CCCN(CCC=C(c2ccccc2)c2ccccc2)C1
inactive: [19] | [20]

NS(=O)(=O)c1cc([C@@]2(O)NC(=O)c3ccccc32)ccc1Cl
not listed: [19] | [20]
inactive: all other assays above

C[C@@H](C(=O)O)c1cccc(C(=O)c2ccccc2)c1
inactive: [19] | [20]

C[N+]1(C)CCC[C@@H](OC(=O)C(O)(c2ccccc2)c2ccccc2)C1
not listed: [19] | [20]
inactive: all other assays above

CC1(C)Oc2ccc(C#N)cc2[C@H](N2CCCC2=O)[C@H]1O
not listed: [19] | [20]
inactive: all other assays above
